In the supplement of paper PMC10811239:

Test system: LEGO organoid PT (PTEN-/-; TP53-/-)
Experiment: bioluminescence (viable cell) signal fold change after vs before treatment, normalised to DMSO (ratio); higher = more tumour cell growth / less inhibition
Settings: 10 µM; treatment time 6 days
Protocol: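 Luc2-labelled iPSC-derived glioblastoma-like organoids (LEGOs, genotypes PT = PTEN-/-;TP53-/-, PTCC = plus CDKN2A/B-/-, PTN = plus NF1-/-) were treated with 10 uM drug for 6 days (applied every other day) at 37 C. Bioluminescence imaging was done before treatment and 2 days after the last dose. BLI signals were normalised to the DMSO control on the same day and then to the pre-treatment signal (N=3).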

Row | SMILES | bioluminescence
1 | CN(C)CCc1c[nH]c2ccc(Cn3cncn3)cc12.O=C(O)c1ccccc1 [Rizatriptan benzoate] | 0.898
2 | CN(C)CCc1c[nH]c2ccc(C[C@H]3COC(=O)N3)cc12 [Zolmitriptan] | 0.724
3 | CC1=C(/C=C/C(C)=C/C=C/C(C)=C/C(=O)O)C(C)(C)CCC1 [Tretinoin] | 0.834
4 | CC(=O)NCCCS(=O)(=O)[O-].CC(=O)NCCCS(=O)(=O)[O-].[Ca+2] [Acamprosate calcium] | 2.61
5 | Cc1ncc([N+](=O)[O-])n1CCO [Metronidazole] | 0.839
6 | C[C@@H](O[C@H]1OCCN(Cc2nc(=O)[nH][nH]2)[C@H]1c1ccc(F)cc1)c1cc(C(F)(F)F)cc(C(F)(F)F)c1 [Aprepitant] | 0.86
7 | C[C@]12CC[C@@H]3c4ccc(O)cc4CC[C@H]3[C@@H]1CC[C@@H]2O [Estradiol] | 0.389
8 | CC(C(=O)O)c1ccc(-c2ccccc2)c(F)c1 (centres undefined) [Flurbiprofen] | 1.09
9 | CC(=O)N[C@@H](CS)C(=O)O [Acetylcysteine] | 1.23
10 | Cc1cc(NS(=O)(=O)c2ccc(N)cc2)no1 [Sulfamethoxazole] | 3.73
11 | Cn1c(=O)c2[nH]cnc2n(C)c1=O [Theophylline] | 0.849
12 | O=C1[N-]C(=O)C(c2ccccc2)(c2ccccc2)N1.[Na+] [Phenytoin sodium] | 0.855
13 | O=C(O)c1cccnc1 [Niacin] | 0.772
14 | Nc1nc(NC2CC2)c2ncn([C@H]3C=C[C@@H](CO)C3)c2n1 [Abacavir] | 1.2
